Bioassay records: PubChem BioAssay, National Center for Advancing Translational Sciences (NCATS)
TDP1 cell CPT = DT40-hTDP1 cell growth loss with CPT; chicken DT40 Tdp1-/-;hTDP1 cells + 20 nM CPT, ATP luminescence, 48 h; Potency, µM (titrated, usually from 46.2 µM), for inactives: at the highest dose activity change, negative = growth inhibition, most hits filed as inhibitors; actives 12% (n = 420,000); further: on the % scale 0 is the no-effect control and ±100 the full control effect; nearly all actives have a fitted effect of over 55% in size
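Chicken DT40 Tdp1-/- cells complemented with human TDP1, 400 cells/well, exposed to compounds plus 20 nM camptothecin for at least 48 h at 37 C; viability read as ATP content by CellTiter-Glo luminescence.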
TDP1 inh = TDP1 (human) enzyme inhibition | Q9NUW8 | recombinant TDP1, AlphaScreen DNA substrate cleavage | Potency, µM (doses to about 130 µM), for the others: at the top dose activity change, negative = inhibition, usual class: inhibitors | actives 0.28% (n = 350,000); further: on the % scale 0 is the no-effect control and ±100 the full control effect; nearly all actives have a fitted effect of over 40% in size
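Compounds were preincubated with Tdp1 (1 nM final) for 15 min at room temperature before substrate (15 nM final) started a 5 min reaction; beads (10 ug/ml final) were then added for 10 min before AlphaScreen detection.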
ClpP mod = qHTS Assay for Activators of ClpP. actives 1.9% (n = 340,000). AID 651965, 2013. purified B. subtilis ClpP, FRET peptide cleavage, 20 min. Potency, µM (doses to about 57.5 µM), for inactives: at the top dose activity change, negative = active; active means well fitted falling curve with a large enough effect; inconclusive means small, poorly fitted or top-dose-only effect; inactive means no such curve, though single readings can be large or run the other way; further: the source files actives as falling curves though it sought activators and does not explain the sign; nearly all actives have a fitted effect of over 65% in size
Target sequence (P80244 whole entry, looked up): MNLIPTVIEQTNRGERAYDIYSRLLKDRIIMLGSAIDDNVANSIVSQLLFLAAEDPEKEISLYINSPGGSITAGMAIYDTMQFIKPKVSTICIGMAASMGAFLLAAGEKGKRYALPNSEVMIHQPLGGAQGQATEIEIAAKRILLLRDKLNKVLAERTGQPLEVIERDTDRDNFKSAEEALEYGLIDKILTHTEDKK
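Buffer: 100 mM Tris/HCl pH8, 100 mM KCl, 0.05% low protease BSA, 2.5% glycerol, 0.01% Tween-20. ClpP 10 microg/mL final; 20 min RT; delta FRET normalized to ADEP and DMSO controls.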
DT40 TDP1 no CPT = qHTS for Inhibitors of human tyrosyl-DNA phosphodiesterase 1 (TDP1): qHTS in cells in absence of CPT; DT40 Tdp1-/- hTDP1 cells, no CPT, ATP luminescence, 48 h; actives 15% (n = 420,000); Potency, µM (series often up to 46.2 µM), without a hit: top-dose activity change, negative = growth inhibition, hits mostly inhibitors; AID 686978, 2013; further: on the % scale 0 is the no-effect control and ±100 the full control effect; nearly all actives have a fitted effect of over 55% in size
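Luminescent ATP content (CellTiter-Glo) served as the growth readout. Knockout chicken DT40 cells expressing human TDP1 were exposed to compounds without camptothecin for a minimum 48 hr at 37 °C.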
* hit, by the source's call; ? = inconclusive; . = no result given; [ ] = dose if it differs, or a comment. An excerpt weighted towards active compounds, which were near 17% of everything screened. Unless noted, the call rests on the fitted dose curve; in most records, active means well fitted curve in the direction sought with a large enough effect; inconclusive means small, poorly fitted or top-dose-only effect, or another doubt; inactive means no such curve, though single readings can be large; an effect the other way counts as inactive or inconclusive. Potency means the concentration at half of the fitted maximal effect.

SMILES | TDP1 cell CPT | TDP1 inh | ClpP mod | DT40 TDP1 no CPT
CC(=O)Nc1nc(-c2ccc3c(c2)CCN3C(=O)C2CC2)c(C)s1 | 1.5µM* | . | . | 1.3µM*
Cc1ccc2nc(-c3ccc(N)cc3)sc2c1S(=O)(=O)O | . | 32µM* | . | .
CN(C)c1ccc(NC(=O)Nc2nc(C(N)C3CCCCC3)cs2)cc1 (centres undefined) | 18µM* | . | -1% | 21µM*
Cc1ccc(-c2csc(C(O)c3ccc(F)c(F)c3)n2)cc1C (centres undefined) | ? | . | 1% | ?
O=C(CSC1=NCCN1)NC(c1ccccc1)c1ccccc1 | ? | 3% | -1% | 21µM*
Cc1ccc(C)c(OCC(O)CN2CCC(Cc3ccccc3)CC2)c1 (centres undefined) | 21µM* | 6% | 1% | ?
COc1ccccc1N1CCN(Cc2cc(Br)c(O)c3ncccc23)CC1 | 6.5µM* | 9% | -2% | 9.2µM*
Cc1ccc(C)c(NS(=O)(=O)c2cc(C(=O)Nc3cccc(N(C)S(C)(=O)=O)c3)ccc2C)c1 | ? | 7% | -1% | ?
COc1ccc(-c2cc(C(F)(F)F)n3nc(C(=O)NCc4ccco4)c(Cl)c3n2)cc1 | ? | -3% | -1% | -20%
Brc1ccsc1/C=N/Nc1ccccc1 | -18% | . | -5% | -26%
O=C(CN1CCN(S(=O)(=O)c2ccccc2)CC1)Nc1ccc(Cl)c([N+](=O)[O-])c1 | 21µM* | . | 2% | 23µM*
Cc1ccc(N(C)C(=O)C2CCN(S(=O)(=O)c3cn(C)cn3)CC2)cc1 | 0% | 1% | -4% | -10%
CCOc1ccc(NS(=O)(=O)c2ccc(C(=O)NCC(c3ccco3)N3CCCCC3)cc2)cc1 (centres undefined) | ? | . | 0% | ?
CC1(C)CC(N2CCCC2)=CC(=[N+]2CCCCC2)C1 | 0.41µM* | 2% | 0% | 0.26µM*
COc1ccc(C(=O)Nc2cc3c(cc2N2CCCCC2)n(C)c(=O)n3C)cc1OC | ? | 6% | -4% | 21µM*
CCOc1ccc(N2C(=O)CC(SCC(=O)O)C2=O)cc1 (centres undefined) | -6% | 0% | . | -1%
OCC1(Cc2ccccc2Cl)CCN(C/C=C/c2ccccc2)CC1 | ? | 3% | -2% | 18µM*
CCOc1ccccc1CN1CCC(n2nccc2NC(=O)C2CCCC2)CC1 | -1% | 5% | 1% | -1%
CN(C)c1ccc(CCc2ccnc3ccccc23)cc1 | 13µM* | . | -2% | 14µM*
O=C1C(=Cc2cccc(F)c2)Cc2ccccc21 | -20% | . | -3% | ?
CC(=O)Nc1ccc(SCCCC(=O)c2ccccc2)cc1 | ? | 6% | . | -27%
O=C(CN1CCN(c2ccccn2)CC1)N1c2ccccc2CCc2ccccc21 | ? | -2% | 4% | -77%
CCn1c2ccccc2c2cc(CN3CCN(Cc4ccc(Cl)cc4)CC3)ccc21 | 15µM* | 4%[12.3 µM] | ? | ?
COc1ccc(Oc2c(Cl)cnn(-c3ccc(C)cc3)c2=O)cc1 | ? | -8% | -22% | 26µM*
COc1ccc(NC(=O)c2oc3ccccc3c2NC(=O)Cc2coc3cc(C)ccc23)cc1 | ? | -5% | 66% | 12µM*
SMILES | TDP1 cell CPT | TDP1 inh | ClpP mod | DT40 TDP1 no CPT
CCOC(=O)C1(C)CCN1C(=O)c1ccc(C(C)(C)C)cc1 (centres undefined) | 16µM* | . | 2% | 21µM*
C=C1C2=C(C(=O)N1OC)[C@@H](O)[C@@](C)(O)[C@@H](CCCCC)O2 | 15µM* | . | 0% | 13µM*
CCCCc1ccc(S(=O)(=O)N2CCN(C(=O)c3ccco3)CC2)cc1 | ? | 3% | -11% | 8.2µM*
CO/N=C/c1ccc(Oc2ccc(C)cc2)c([N+](=O)[O-])c1 | ? | 3% | . | 21µM*
COc1ccc(CC(=O)Nc2cccnc2)cc1 | 0% | 4% | -1% | 0%
CCC(=O)c1ccc(OCC(O)CN2CCN(S(=O)(=O)N3CCCCC3)CC2)cc1 (centres undefined) | ? | 2% | 2% | ?
CCn1c2ccccc2c2n[nH]c(=S)nc21 | -28% | . | 3% | ?
O=C(N/N=C/c1ccc(-c2cccc(C(F)(F)F)c2)o1)c1cccc(F)c1 | 18µM* | 5% | -16% | 14µM*
COc1ccccc1CN1CCNC(=O)C1CC(=O)NCc1cn(C)nc1C (centres undefined) | -4% | -3% | -4% | -1%
COc1cc(OC)c2c(C)c(CC(=O)NCc3ccccc3OC)c(=O)oc2c1 | ? | 5% | 4% | ?
COC(=O)c1cc2cc(Cl)ccc2nc1SC | 10% | -3% | -1% | -3%
COc1ccc(CCCc2nnc(SCC(=O)N/N=C\c3ccc(O)c(OC)c3)o2)cc1C | 15µM* | 4% | -5% | ?
Cc1cccc(C)c1-n1nnnc1C(c1ccnc2ccccc12)N(Cc1ccccc1)Cc1ccccc1 (centres undefined) | ? | . | 2% | ?
COc1ccc(-c2cn(-c3ccccc3)c3[n+]2CCS3)cc1 | 2.3µM* | 5% | 1% | 2.3µM*
O=C(O)c1c(Cl)c(Cl)c(Cl)c(Cl)c1C(=O)OCC1CCCO1 (centres undefined) | 6% | . | 0% | 12%
Cc1nc2c(nnn2Cc2ccccc2Cl)c(=O)[nH]1 | -6% | . | -2% | -25%
CCN(CC)C(=O)c1ccc(COc2ccccc2Cl)o1 | -20% | . | . | 16µM*
CC(=O)Nc1nc(SCC(=O)NCc2ccc(F)cc2)[nH]c(=O)c1NC(=O)c1cccs1 | -9% | 5% | 1% | 2%
O=C(NCC1CCCO1)C1CCN(S(=O)(=O)c2ccc(Br)cc2)CC1 (centres undefined) | -10% | 4% | -1% | 10%
CC1CN(C(=O)N2CCC(C(=O)NCc3ccccc3F)CC2)c2cc(Cl)ccc2O1 (centres undefined) | 21µM* | 8% | 1% | 15µM*
CC(C)(C)c1ccc(NC(=O)N2CCCN(c3ccc([N+](=O)[O-])cn3)CC2)cc1 | ? | 6% | . | 26µM*
CC[C@H](C)[C@H](NC(=O)[C@H](Cc1ccc(O)cc1)NC(=O)[C@@H]1CCCN1C(=O)[C@@H](NC(=O)[C@@H](N)CCCCN)[C@@H](C)CC)C(=O)N[C@@H](CC(C)C)C(=O)O | . | 11% | . | .
CCOc1[nH]c(/N=C/c2ccco2)c(C#N)c1C#N | 21µM* | 1% | -1% | ?
C=CCC1(CC=C)CCCN1C(=O)c1cc(COc2cccc(C(F)(F)F)c2)on1 | 15µM* | -1% | -3% | 15µM*
CCOC(=O)C1CCCN(C(=O)c2cccs2)CC1 (centres undefined) | -9% | . | 0% | -5%
